Laboratory results taken from ChEMBL document CHEMBL1961873, “Compounds: GSK PKIS; Assays: Nanosyn kinase panel” (2012).
Where “and” joins values, the source holds several entries; their conditions need not be identical. Equal entries are not always repeated.

The molecules below were run against Tyrosine-protein kinase Lyn (Homo sapiens) (UniProt P07948). Conditions: at 1 µM.
Chain of Tyrosine-protein kinase Lyn (Homo sapiens) (P07948 2-512 limits assumed): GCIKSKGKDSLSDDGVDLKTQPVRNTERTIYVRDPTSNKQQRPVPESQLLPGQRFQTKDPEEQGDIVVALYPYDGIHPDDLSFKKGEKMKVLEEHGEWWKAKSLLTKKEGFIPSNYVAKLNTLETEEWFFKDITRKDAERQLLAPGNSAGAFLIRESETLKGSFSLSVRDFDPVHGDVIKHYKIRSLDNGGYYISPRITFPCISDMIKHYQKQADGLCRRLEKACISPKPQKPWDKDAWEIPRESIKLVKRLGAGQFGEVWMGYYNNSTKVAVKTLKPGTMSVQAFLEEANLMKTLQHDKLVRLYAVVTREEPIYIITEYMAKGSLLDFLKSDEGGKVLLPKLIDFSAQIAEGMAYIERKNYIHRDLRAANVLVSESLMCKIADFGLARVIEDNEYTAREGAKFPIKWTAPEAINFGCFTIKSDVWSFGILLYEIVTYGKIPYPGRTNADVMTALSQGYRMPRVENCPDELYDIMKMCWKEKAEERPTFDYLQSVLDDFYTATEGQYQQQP
CCCNc1cccc(-n2ncc3c(N/N=C/c4ccncc4)ncnc32)c1 showed an inhibition of 69.6%.
Cc1nnc(-c2cccc(-c3ccc(C(=O)NCC4CC4)cc3)c2)o1 gave an inhibition of 5.98%.
Molecule Cc1ccc(-c2cc3c(NC(=O)C4CC4)ncnc3o2)cc1 has an inhibition of 6.63%.
Molecule Cc1cc(O)cc(C)c1/C=C/c1cncc(C(=O)OC(C)(C)C)c1 has an inhibition of 57.2%.
COc1ccc(Nc2ncc(-c3ccccc3)o2)cc1OC was tested, and the inhibition was 37.3%.
In the case of COC(=O)Nc1nc2ccc(Oc3ccc(NC(=O)Nc4cc(C(F)(F)F)ccc4F)cc3)cc2s1, the inhibition was 70.5%.
In the case of O=C1Nc2ccccc2/C1=C1\CCc2cc(O)ccc21, the inhibition was 12%.
In the case of O=C(Nc1n[nH]c2nnc(-c3cccnc3)cc12)C1CC1, the inhibition was 1.49%.
c1cnn2ncc(-c3ccnc(NCCCN4CCOCC4)n3)c2c1 showed an inhibition of 3.64%.
For Cc1c2ccc(N(C)c3ccnc(Nc4cccc(S(N)(=O)=O)c4)n3)cc2nn1C, the inhibition was 83.6%.
CNC(=O)c1sc(-n2cnc3cc(OC)c(OC)cc32)cc1OCc1ccccc1C(F)(F)F was tested, and the inhibition was 8.91%.
CC1=C(C(=O)Nc2ccc3[nH]nc(C)c3c2)C(c2ccc(C(F)(F)F)cc2)CC(=O)N1 (configuration not stated) was tested, and the inhibition was 6.25%.
With Nc1nonc1-c1nc2cnccc2n1C1CC1 the inhibition was 4.88% and 4.63%.
COC(=O)Nc1nc2cc(Oc3ccc(NC(=O)Nc4ccccc4)cc3)ccc2[nH]1 was tested, and the inhibition was 8.66%.
Nc1nccc(-c2c(-c3ccc(F)cc3)ncn2C2CCNCC2)n1 was tested, and the inhibition was 9.44% and 9.35%.
In the case of COc1cccc(-n2ncc3c(N/N=C/c4ccc(C(=O)NCCN(C)C)cc4)ncnc32)c1, the inhibition was 88.1%.
COc1c(C(N)=O)cc(-c2ccc(Cl)cc2)cc1-c1ccc(S(N)(=O)=O)cc1 showed an inhibition of 6.7%.
Fc1ccc(Nc2nccc(-c3c(-c4ccc(C(F)(F)F)cc4)nn4ncccc34)n2)cc1F showed an inhibition of 2.13%.
Molecule CCN1CCC(C(=O)Nc2n[nH]c3nnc(-c4cccc(F)c4F)cc23)CC1 has an inhibition of -1.05%.
With c1ccc(-c2n[nH]cc2-c2ccnc(-c3ccc(OCCn4ccnc4)cc3)c2)nc1 the inhibition was 16.3%.
CS(=O)(=O)CCNCc1ccoc1-c1ccc2ncnc(Nc3ccc(OCc4ccccc4)cc3)c2c1 was tested, and the inhibition was 4.27%.
Work on CCn1c(-c2nonc2N)nc2cncc(C(=O)NCCNC)c21 yielded an inhibition of 6.4%.
Molecule CS(=O)(=O)CCNCc1ccc(-c2ccc3ncnc(Nc4ccc(OCc5ccccc5)cc4)c3c2)o1 has an inhibition of 9.83%.
With COc1cccc(Nc2nccc(-c3cnn4ncccc34)n2)c1 the inhibition was 16.9%.
Work on CC1(C)CC(n2cnc(-c3ccc(F)cc3)c2-c2ccnc(N)n2)CC(C)(C)N1 yielded an inhibition of 2.44%.
With NC(=O)c1ccc2c(-c3ccnc(NCCCO)n3)c(-c3ccc(F)cc3)nn2c1 the inhibition was 12.1%.
In the case of CN1CCC(C(=O)Nc2n[nH]c3nc(-c4ccc(O)cc4)c(Br)cc23)CC1, the inhibition was 8.89% and 2.99%.
With CS(=O)(=O)Nc1ccc(-c2cc(-c3ccccc3)cc(C(N)=O)c2N)cc1 the inhibition was 3.24%.
CNC(=O)c1ncccc1Nc1nc(Nc2cc3c(cc2OC)CCCN3C(=O)CN(C)C)nc2[nH]ccc12 was tested, and the inhibition was 4.53%.
Molecule O=C(O[C@H]1CN[C@H](C#Cc2cc3ncnc(Nc4ccc5c(ccn5Cc5cc(F)ccc5F)c4)c3s2)C1)N1CCOCC1 has an inhibition of 6.23%.
COc1cc(N2CCN(C(C)C)CC2)ccc1Nc1nc(Nc2cccc3ncccc23)c2cc[nH]c2n1 gave an inhibition of 2.82%.

These molecules were tested against Tyrosine-protein kinase Lyn (Homo sapiens) (UniProt P07948). Conditions: at 0.1 µM.
With CCCNc1cccc(-n2ncc3c(N/N=C/c4ccncc4)ncnc32)c1 the inhibition was 15.4%.
Cc1nnc(-c2cccc(-c3ccc(C(=O)NCC4CC4)cc3)c2)o1 gave an inhibition of 3.09%.
Cc1ccc(-c2cc3c(NC(=O)C4CC4)ncnc3o2)cc1 gave an inhibition of 2.61%.
Cc1cc(O)cc(C)c1/C=C/c1cncc(C(=O)OC(C)(C)C)c1 was tested, and the inhibition was 13.6%.
COc1ccc(Nc2ncc(-c3ccccc3)o2)cc1OC was tested, and the inhibition was 5.1%.
With COC(=O)Nc1nc2ccc(Oc3ccc(NC(=O)Nc4cc(C(F)(F)F)ccc4F)cc3)cc2s1 the inhibition was 22.6%.
Molecule O=C1Nc2ccccc2/C1=C1\CCc2cc(O)ccc21 has an inhibition of 2.38%.
O=C(Nc1n[nH]c2nnc(-c3cccnc3)cc12)C1CC1 was tested, and the inhibition was 1.05%.
With c1cnn2ncc(-c3ccnc(NCCCN4CCOCC4)n3)c2c1 the inhibition was 2.77%.
With Cc1c2ccc(N(C)c3ccnc(Nc4cccc(S(N)(=O)=O)c4)n3)cc2nn1C the inhibition was 36.3%.
With CNC(=O)c1sc(-n2cnc3cc(OC)c(OC)cc32)cc1OCc1ccccc1C(F)(F)F the inhibition was 4.12%.
For CC1=C(C(=O)Nc2ccc3[nH]nc(C)c3c2)C(c2ccc(C(F)(F)F)cc2)CC(=O)N1 (configuration not stated), the inhibition was 1.98%.
In the case of Nc1nonc1-c1nc2cnccc2n1C1CC1, the inhibition was 2.39% and 0.71%.
With COC(=O)Nc1nc2cc(Oc3ccc(NC(=O)Nc4ccccc4)cc3)ccc2[nH]1 the inhibition was 2.63%.
For Nc1nccc(-c2c(-c3ccc(F)cc3)ncn2C2CCNCC2)n1, the inhibition was -1.82% and 1.01%.
COc1cccc(-n2ncc3c(N/N=C/c4ccc(C(=O)NCCN(C)C)cc4)ncnc32)c1 was tested, and the inhibition was 51%.
COc1c(C(N)=O)cc(-c2ccc(Cl)cc2)cc1-c1ccc(S(N)(=O)=O)cc1 was tested, and the inhibition was 3.05%.
Molecule Fc1ccc(Nc2nccc(-c3c(-c4ccc(C(F)(F)F)cc4)nn4ncccc34)n2)cc1F has an inhibition of 1.22%.
With CCN1CCC(C(=O)Nc2n[nH]c3nnc(-c4cccc(F)c4F)cc23)CC1 the inhibition was 1.1%.
With c1ccc(-c2n[nH]cc2-c2ccnc(-c3ccc(OCCn4ccnc4)cc3)c2)nc1 the inhibition was 0.89%.
With CS(=O)(=O)CCNCc1ccoc1-c1ccc2ncnc(Nc3ccc(OCc4ccccc4)cc3)c2c1 the inhibition was 1.69%.
Molecule CCn1c(-c2nonc2N)nc2cncc(C(=O)NCCNC)c21 has an inhibition of 3.01%.
Work on CS(=O)(=O)CCNCc1ccc(-c2ccc3ncnc(Nc4ccc(OCc5ccccc5)cc4)c3c2)o1 yielded an inhibition of 4.55%.
COc1cccc(Nc2nccc(-c3cnn4ncccc34)n2)c1 showed an inhibition of 3.27%.
CC1(C)CC(n2cnc(-c3ccc(F)cc3)c2-c2ccnc(N)n2)CC(C)(C)N1 gave an inhibition of -0.62%.
Molecule NC(=O)c1ccc2c(-c3ccnc(NCCCO)n3)c(-c3ccc(F)cc3)nn2c1 has an inhibition of 4.82%.
For CN1CCC(C(=O)Nc2n[nH]c3nc(-c4ccc(O)cc4)c(Br)cc23)CC1, the inhibition was 2.55% and 3.95%.
CS(=O)(=O)Nc1ccc(-c2cc(-c3ccccc3)cc(C(N)=O)c2N)cc1 gave an inhibition of -1.81%.
For CNC(=O)c1ncccc1Nc1nc(Nc2cc3c(cc2OC)CCCN3C(=O)CN(C)C)nc2[nH]ccc12, the inhibition was 2.33%.
With O=C(O[C@H]1CN[C@H](C#Cc2cc3ncnc(Nc4ccc5c(ccn5Cc5cc(F)ccc5F)c4)c3s2)C1)N1CCOCC1 the inhibition was 2.03%.
In the case of COc1cc(N2CCN(C(C)C)CC2)ccc1Nc1nc(Nc2cccc3ncccc23)c2cc[nH]c2n1, the inhibition was 0.31%.
